From the supplement of paper PMC11417369
± gives the standard deviation of the averaged measurements. Over roughly 25,000 sequences, “ln(normalized median fluorescence intensity)” has its median near 10; the highest 2% begin near 12. What follows is part of a selection rich in the highest values, with near analogues and random picks from the rest.

Tested on: PfAP2-G AP2 domain (GST-tagged)
Assay: gcPBM binding intensity (ln(normalized median fluorescence intensity)); higher = stronger DNA binding
Method in brief: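 Binding intensity is the highest Masliner-normalised natural-log median intensity over replicate spots in either probe orientation. To obtain it, GST-tagged P. falciparum DNA-binding domains made in E. coli were incubated for 1 h on an Agilent 4 × 180k array of primer-extended double-stranded 36-bp intergenic genomic probes plus negative controls. Detection used Alexa488 anti-GST antibody with scanning at 488 nm.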

Sequence	gcPBM binding intensity (ln)
TTAAAAATTATGGATACACACATATATATATATATT [CACACA_site2383]	10.2 ± 0.2
TTAACCACTAAAAGTACACACATATATACATATATA [CACACA_site3912]	11.4 ± 0.92
TTCTATATTATATATGCATGTGTTATTCTTATTTTC [TGCATGCA_site92]	9.87 ± 0.057
ATTATGATTTTATAGAACTGAACATTTACATTAAAT [GTGCAC_negctrl_site192]	9.855 ± 0.064
ATTTATATATATTTATGTACGTATTAATTTTTTTTT [XGTACX_site3877]	11.5 ± 0.88
AGTATAAAATAAATGTGTACACAAGAAAATATGTTA [XGTACX_site8381]	11.8 ± 0.93
ATTTATTTTGTTGTTGTTTTTATTTGATTGTTTTAT [CACACA_negctrl_site1275]	9.785 ± 0.007
TTTGACAAATTATTGTGTACACAATATTATTATATA [XGTACX_site8320]	11.7 ± 1
AATAATTCTTAAAGGTGTACAATATGTATATAAGAA [XGTACX_site595]	11.7 ± 0.6
CCTTTCTATTGAAAATGTACATATATATTATTATAT [XGTACX_site5527]	11.1 ± 0.71
GTTGGGTAATTCGTAACACACATAAAATATATATAA [CACACA_site3986]	10.13 ± 0.099
TTTTTTTTCTCACAAAAAATAATTAACAAAAAGGAA [XGTACX_negctrl_site154]	10.2 ± 0.32
GTAATTATATACATACGTACATACACATATGTATAT [XGTACX_site4149]	11.3 ± 0.65
AGGCGTGAAATATACGTACACACATTATTTATATTT [CACACA_site2558]	11.6 ± 1
TTTTATTATTAAACATGTACCCATATTATTGTTATG [XGTACX_site5563]	11.2 ± 0.56
TATATATTTTGTGTCTGTACACATATTATTAATTCC [XGTACX_site7507]	11.4 ± 1
TATTATATATAATATTGTACATTAAAATATTAAAGA [XGTACX_site3698]	10.9 ± 0.67
AGTAATAAATTTTATACATGCATAAAAAAAAAAAAA [TGCATGCA_site661]	9.72 ± 0.27
ACTTGTAAGAAACACACACACACACCCATATATATA [CACACA_site796]	10.2 ± 0.14
GATGATAAAATATGTACACACAGTTTATACATTTTG [CACACA_site4055]	11.3 ± 0.76
TCATTCTTGTGTTTATGTACACATATTTATATTGTA [XGTACX_site710]	11.4 ± 0.88
AAAAATGAGTGACACACACACATATAAATATAAATA [CACACA_site7115]	10.1 ± 0.25
ATATGGAATAATACGCGTACACACATATATATATTA [XGTACX_site307]	11.7 ± 1

Sequence	gcPBM binding intensity (ln)
AAACAAAAGGAAAACATATATATATTAAATGTATAT [CACACA_negctrl_site1663]	9.64 ± 0.33
TGTCTGTGCGGGTGTACACATTTCATATTACCCAAT [CACACA_site5593]	11.8 ± 0.98
TTATATATTTTTAGGTGTACTTTTTTTTTTTTTTTT [XGTACX_site8164]	11.7 ± 0.91
AGTATAACTTTTGCGCGTACACACATTTATCCTCTT [XGTACX_site429]	11.6 ± 0.72
TTATTATAAATGTTTTGTACGTACATCCGAAAATAA [XGTACX_site2175]	11.7 ± 1.2
TACAAATTAATATGTACACACAAATATATATATATA [CACACA_site1977]	11.4 ± 0.87
TAAATACATAGATGTACACACATTACAGATGTACAT [CACACA_site4692]	11.7 ± 0.98
TTTTATTATTTGTCTTGTACTCATTGTAAGAGTATG [XGTACX_site1538]	11.4 ± 0.91
ATATATACATATGGGTGTACATATGCACATATATAT [XGTACX_site8437]	11.3 ± 0.71
TATATATATATTATATGTACACAAGGAAATATGCAT [XGTACX_site5637]	11.5 ± 0.75
TACATATACATATACACACACACACCCAAATAAATA [CACACA_site1344]	10.3 ± 0.35
TGTTATATTTGTGCGTGTACACATTTGAAAAAATAT [XGTACX_site3796]	11.8 ± 1.1
CAGGCGTGAAATATACGTACACACATTATTTATATT [XGTACX_site5337]	11.8 ± 0.94
TGTGTCAAATAATTAATGTCATATATATTTTGTATA [CACACA_negctrl_site1479]	9.675 ± 0.078
AAGGAAATATAATATACACACATAAGTGTACTTCTA [CACACA_site6079]	11.7 ± 1.1
ATTATTAAAATGATATGTACGCACATAATATACATA [XGTACX_site3236]	11.6 ± 0.94
AATTTATGTTTTAAAAGTACTTTTCTAATTTATAAA [XGTACX_site1593]	11.1 ± 0.72
TTATTTATTTAGTAGTGTACTTTTTATATTTATAAT [XGTACX_site5978]	11.6 ± 0.99
TACAGATAAATATACATACATATATATATATATATA [XGTACX_negctrl_site182]	9.86 ± 0.42
AAATATATATATATATATATATATATATATATATAT [CACACA_negctrl_site677]	10 ± 1
ATATTATCACAAGGTGGTACACAAAAAAAAAAAAAA [XGTACX_site8224]	11.4 ± 0.95
TACATTGTATACATATGTACACATATATATATATAT [XGTACX_site6174]	11.5 ± 0.71
TACATAATAATAAGGCGTACATAAAAATTAAAAATT [XGTACX_site8769]	11.4 ± 1

Sequence	gcPBM binding intensity (ln)
AATTCATTTTACCCATGTACACAATTATATTTTATA [XGTACX_site4127]	11.6 ± 0.83
ATAAATAATATAAATACACACTAAAAAAGATATATA [CACACA_site6397]	10.01 ± 0.014
ATATATATATATATGTGTACACAACAAAATAAAAAA [XGTACX_site7378]	11.7 ± 0.79
ATAATCCTTGGACACACACACACACTAGTAAATAAA [CACACA_site4423]	10.9 ± 0.57
AATACATGAATATGTAGTACAGAAAAAAAAAATATA [XGTACX_site1945]	11.7 ± 0.95
ATAACTTTTGCGCGTACACACATTTATCCTCTTTAT [CACACA_site209]	11.7 ± 0.96
TATATATATATATAATGTACAGAAAAAAAAAAAAAA [XGTACX_site6141]	10.8 ± 0.86
ATAATACCATTAATTTGTACATATATATTATATATA [XGTACX_site4345]	10.9 ± 0.49
ATATATATATAGTACGCACACATAGTTGTACATTAA [CACACA_site2787]	12 ± 1.3
TTATTTATTTATATAGTGCAATAAACACATAAATAG	10.1 ± 0.26
ATATATCATCATGTATGTACACACATACATATATTA [XGTACX_site2814]	11.2 ± 0.74
AATGTTTATTTTGTTTGTACATAAAATGAATAAAAT [XGTACX_site1456]	11.1 ± 0.77
AAAAAAAAATTAAACATACACACGTTACTATTTTTA [CACACA_site1687]	9.64 ± 0.26
ACATTCATAAAAAAAAGTACATTTTTTATAAAAGAA [XGTACX_site6197]	11.4 ± 0.75
TCCTTTCTTTTTTAAACATGCATATGTAATATAAAT [TGCATGCA_site979]	10 ± 0.26
TTTTCTCTAAAAAGGTGTACAACTAATAATGCACTG [XGTACX_site6074]	11.7 ± 0.83
ATATAAAAATGTGTATGTACACACTTTATTTTTAAT [XGTACX_site5272]	11.4 ± 0.74
TATATATATATGTGTACACAAAAAATATTATATTAT [CACACA_site5505]	11.9 ± 0.93
TTTTTAAAACATCACTGTACCCGTTATGGTGAACAT [XGTACX_site3483]	11.7 ± 1.2
TGGAATAATACGCGTACACACATATATATATTAATA [CACACA_site131]	11.8 ± 0.97
CATTAATATATATATACATGCACGTTTTAAAAAAAA [TGCATGCA_site875]	10.1 ± 0.23
TATAAATATAAATACTGTACATTATATTATATAATA [XGTACX_site2480]	11 ± 0.71
